Results: PubChem BioAssay (NCI)
The panel holds about 79,000 compounds, 15% with a hit somewhere; the sample as a whole holds those more often. Values without a mark were called inactive. Calls of active or inactive are those of the source. No stated cut-off is given here; in the data, active means growth inhibition above about 70%; inactive means the rest.

How the values were obtained:
[1] = NCI Yeast Anticancer Drug Screen. Data for the rad50 strain (AID 155);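 further: 0% = growth of vehicle-only cultures of the same strain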; details: S. cerevisiae rad50 strain growth inhibition, hits give high values
Procedure, shortened: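 Inhibition values express reduced yeast growth in compound-treated cultures relative to vehicle-treated controls.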

[2] = NCI Yeast Anticancer Drug Screen. Data for the mec2-1 strain (AID 157); details: S. cerevisiae mec2-1 strain, hits give high values
Procedure, shortened: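 Vehicle-treated cultures served as reference for growth inhibition of compound-exposed mec2-1 yeast.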

[3] = NCI Yeast Anticancer Drug Screen. Data for the sgs1 mgt1 strain (AID 161);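 further: 0% = growth of cultures given vehicle only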; details: S. cerevisiae sgs1 mgt1 strain, hits give high values
Procedure, shortened: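 Test agents were incubated with a DNA-repair-mutant yeast strain. Growth was then read and compared against vehicle-treated controls.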

[4] = NCI Yeast Anticancer Drug Screen. Data for the cln2 rad14 strain (AID 165);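 further: 0% = growth equal to vehicle treated cultures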; details: S. cerevisiae cln2 rad14 strain, hits give high values
Procedure, shortened: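 Each compound was tested on cln2 rad14 yeast. Inhibition of growth was calculated against vehicle-exposed controls.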

[5] = NCI Yeast Anticancer Drug Screen. Data for the bub3 strain (AID 167); details: S. cerevisiae bub3 mutant strain, hits give high values
Procedure, shortened: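 Steps: expose the mutant yeast strain to compound; grow alongside vehicle-treated cultures; measure growth; express inhibition against the vehicle cultures.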

[6] = NCI Yeast Anticancer Drug Screen. Data for the mlh1 rad18 strain (AID 175); details: S. cerevisiae mlh1 rad18 strain growth inhibition, hits give high values
Procedure, shortened: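 Vehicle-treated cultures served as the reference for growth inhibition in a yeast strain carrying DNA damage repair alterations exposed to each compound.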

[7] = at 5.0 µM (retest, dose inferred, filed as 0.5)
[8] = at 50.0 µM (retest, dose inferred, filed as 5.0)

SMILES | growth inhibition [1, 7] | growth inhibition [1, 8] | growth inhibition ([1]; at 50.0 µM) | growth inhibition [2, 7] | growth inhibition [2, 8] | growth inhibition ([2]; at 50.0 µM) | growth inhibition [3, 7] | growth inhibition [3, 8] | growth inhibition ([3]; at 50.0 µM) | growth inhibition [4, 7] | growth inhibition [4, 8] | growth inhibition ([4]; at 50.0 µM) | growth inhibition [5, 7] | growth inhibition [5, 8] | growth inhibition ([5]; at 50.0 µM) | growth inhibition [6, 7] | growth inhibition [6, 8] | growth inhibition ([6]; at 50.0 µM)
Cc1cc(Cl)n2c(nc3ccccc32)c1C#N | 13% | 90% (active) | 98.2% (active) | 23% | 97% (active) | 98.5% (active) | 16% | 94% (active) | 99% (active) | 2% | 89% (active) | 96.8% (active) | 18% | 92% (active) | 98% (active) | 28% | 94% (active) | 98.3% (active)
CC1=C(c2ccccc2)C(=O)OC1=O | 5% | 11% | 52.5% | 2% | 0% | 2.7% | 4% | 6% | -4.65% | 0% | 3% | -28.4% | -2% | 3% | 3.7% | 13% | 14% | -10.4%
CCC(CC=C(C)C)(CC=C(C)C)c1ccncc1 (tested in a mixture with another compound) | -7% | 84% (active) | 97.8% (active) | -8% | 76% (active) | 99% (active) | 1% | 80% (active) | 98.9% (active) | -5% | 50% | 70.5% (active) | 1% | 76% (active) | 93.2% (active) | -4% | 74% (active) | 96.2% (active)
O=C(COC(=O)c1ccc(O)cc1)c1ccc(-c2ccccc2)cc1 | -16% | -13% | 21.7% | -4% | 11% | 25.4% | -1% | 12% | 19.9% | 22% | -45% | 28.1% | 6% | -20% | 17.6% | -5% | 24% | 19.9%
CCOC(=O)/C=C\c1c(Cl)n(-c2ccccc2)c(=O)n(-c2ccccc2)c1=O | 31% | 98% (active) | 87.7% (active) | 24% | 99% (active) | 90.5% (active) | 23% | 99% (active) | 89.8% (active) | 26% | 99% (active) | 90.3% (active) | 31% | 99% (active) | 85.6% (active) | 27% | 98% (active) | 92.3% (active)
Cc1c(Cl)ccc2c(C(O)CNCc3ccccc3)cc(-c3ccc(Cl)cc3)nc12 (configuration not stated) | 44% | 95% (active) | 98.5% (active) | 58% | 95% (active) | 91% (active) | 66% | 92% (active) | 97.1% (active) | 17% | 94% (active) | 93.8% (active) | 26% | 95% (active) | 12.1% | 59% | 95% (active) | 96.5% (active)
CCCC(=O)OCc1cc(=O)n(C)c2c3c4c(cc12)c(C)cc(=O)n4CO3 | 86% (active) | 99% (active) | 25% | 58% | 100% (active) | -11.2% | 79% (active) | 100% (active) | 22.8% | 63% | 99% (active) | 13.6% | 84% (active) | 98% (active) | -11% | 83% (active) | 99% (active) | 22.4%
Clc1ccc(SSN2CCCCC2)cc1 | 2% | 65% | 89% (active) | -1% | 45% | 80.3% (active) | 2% | 82% (active) | 87.8% (active) | 6% | 17% | 7.1% | -1% | 70% (active) | 77.7% (active) | 3% | 84% (active) | 88.4% (active)
O=C(O)/C(=C/c1ccccc1)c1ccccc1.[Ag] | 99% (active) | 99% (active) | 99.4% (active) | 100% (active) | 99% (active) | 94.5% (active) | 100% (active) | 100% (active) | 99.3% (active) | -14% | 99% (active) | 78.8% (active) | 100% (active) | 98% (active) | 93.7% (active) | 99% (active) | 99% (active) | 99.4% (active)
CCOC(=O)C1=C(C)NC2=C(C(=O)N(c3ccccc3)C2c2ccccc2)C1c1ccccc1 (configuration not stated) | 5% | 5% | 72.5% (active) | 9% | 9% | 56.4% | 3% | 3% | 63.1% | -11% | -11% | 65.6% | -7% | -7% | 49.2% | 8% | 8% | 54.1%
COc1c(I)cc(I)c(O)c1I | 6% | 39% | 94.4% (active) | 10% | 80% (active) | 93.8% (active) | 7% | 64% | 91% (active) | 10% | 36% | 88.1% (active) | 3% | 36% | 69.9% | 9% | 77% (active) | 94.2% (active)
N#CI1OC(C(F)(F)F)(C(F)(F)F)c2ccccc21 | 72% (active) | 98% (active) | 45.2% | 61% | 99% (active) | 92.2% (active) | 72% (active) | 99% (active) | 87.7% (active) | 53% | 99% (active) | 88.6% (active) | 91% (active) | 99% (active) | 86.6% (active) | 87% (active) | 98% (active) | 92.3% (active)
c1ccc(-c2cc(-c3cc(-c4ccccn4)[nH]n3)n[nH]2)nc1 | 5% | 4% | 17.2% | 0% | -11% | 0.75% | 0% | 18% | 23.5% | -1% | -16% | 9.05% | 4% | 7% | 3.4% | -5% | 4% | 19.6%
OCC1OC(NC(=S)NCSCCC(F)(F)C(F)(F)C(F)(F)C(F)(F)C(F)(F)C(F)(F)F)C(O)C(O)C1O (configuration not stated) | 17% | -21% | 80.8% (active) | 7% | 19% | 93.5% (active) | 36% | 36% | 93.6% (active) | 22% | 37% | 66.4% | 7% | -8% | 95.1% (active) | 22% | -3% | 92.3% (active)
O=C(c1ccccc1)c1ccc(O)cc1O | -5% | 49% | 85% (active) | -10% | 24% | 84.5% (active) | -5% | 15% | 88.5% (active) | -4% | 2% | 26.4% | -26% | -17% | 58.9% | -9% | 12% | 72.1% (active)
O=C(Nc1ccc(Cl)cc1)Nc1nnc2nc(C(C(=O)c3ccc(F)cc3)c3nc4nnc(NC(=O)Nc5ccc(Cl)cc5)n4[nH]c3=O)c(=O)[nH]n12 | -11% | 32% | 99.5% (active) | -19% | 56% | 99.5% (active) | 4% | 33% | 99.5% (active) | -38% | 36% | 99.2% (active) | -26% | 48% | 99% (active) | -10% | 64% | 99.5% (active)
CCN(CC)CC(O)c1c(-c2ccccc2)c(-c2ccccc2)c2n1CCC2 (configuration not stated) | -4% | 92% (active) | 93.7% (active) | -3% | 96% (active) | 32% | -2% | 83% (active) | 56.7% | -11% | 17% | -4.75% | -3% | 90% (active) | 92.6% (active) | -9% | 92% (active) | 47.6%
CCCCCCCCCCCC(=O)[O][Sn]([CH2]C)([CH2]C)[O]C(=O)CCCCCCCCCCC | 7% | 5% | 79.3% (active) | 2% | 2% | 88.3% (active) | 3% | 44% | 95.8% (active) | 5% | 0% | 48.1% | 3% | -7% | 16.4% | 4% | 12% | 88.7% (active)
Fc1ccc(NC(=S)SCc2ccc(Cl)cc2)c(F)c1 | 19% | 99% (active) | 99.3% (active) | 11% | 99% (active) | 99.6% (active) | 13% | 99% (active) | 99.5% (active) | -2% | 99% (active) | 99.4% (active) | 19% | 98% (active) | 99.5% (active) | 7% | 98% (active) | 99.5% (active)
